Data as given in PubChem BioAssay.
Active and inactive are the calls of the source.

Assays:
[1] = A549 cell viability effects, profiling panel, calcein-AM fluorescence, 48 h, basal (AID 1162); settings: higher = more signal
[2] = adipocyte viability effects, profiling panel, cell-based, 3T3-L1 adipocytes, calcein-AM fluorescence, 48 h, basal (AID 1163); settings: 3T3-L1 adipocytes viability, higher = more signal
[3] = HepG2 cell viability effects, profiling panel, calcein-AM fluorescence, 48 h, basal (AID 1164); settings: higher = more signal
[4] = MM1S cell viability effects, profiling panel, calcein-AM fluorescence, 48 h, basal (AID 1165); settings: higher = more signal;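 also: viability of MM1S multiple myeloma cells under basal unstimulated conditions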
[5] = basal RPMI8226 viability, no added stimulus, profiling panel, cell-based, calcein-AM fluorescence, 48 h, PK04 Diversity Set (AID 1166); settings: RPMI8226 myeloma viability, higher = more signal;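 also: cells grown under basal conditions without added stimulus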
[6] = basal HepG2 mitochondrial membrane potential changes, profiling panel, cell-based, JC-1 fluorescence, 24 h, 100 nL compound (AID 1167); settings: higher = more signal
[7] = basal 3T3-L1 adipocyte mitochondrial potential changes, profiling panel, cell-based, JC-1 fluorescence, 3T3-L1 adipocytes, 24 h, 100 nL compound (AID 1168); settings: JC-1 mitochondrial fluorescence, higher = more signal, called active from +8 up or from −8 down
[8] = basal RPMI8226 mitochondrial membrane potential changes, profiling panel, cell-based, JC-1 fluorescence, 24 h, 100 nL compound (AID 1169); settings: RPMI8226 myeloma, JC-1 mitochondrial potential fluorescence, higher = more signal
[9] = basal MM1S mitochondrial membrane potential changes, profiling panel, cell-based, JC-1 fluorescence, 24 h, 100 nL compound (AID 1170); settings: higher = more signal
[10] = A549 lung cancer cell viability effects, profiling panel, resazurin fluorescence, 24 h, PK04 Diversity Set (AID 1171); settings: higher = more signal, called active from +8 up or from −8 down
Also: test concentration not given here.

SMILES | z-score [1] | z-score [2] | z-score [3] | z-score [4] | z-score [5] | z-score [6] | z-score [7] | z-score [8] | z-score [9] | z-score [10]
CC[C@@H]1[C@@H]2C3C(=O)N(CC)C(=O)C3CC(=O)[C@@H]2[C@H](c2ccc(C)cc2)N1S(=O)(=O)c1ccc(C)cc1 (stereo not given in full) | 0.63 | 0.552 | 0.769 | -0.639 | -1.6 | 0.601 | 0.0417 (inactive) | -0.227 | -1.59 | -0.195 (inactive)
COc1ccc(C#Cc2ccc3c(c2)[C@]2(C(=O)N3)[C@H](C(=O)O)[C@H]3C(=O)O[C@H](c4ccccc4)[C@H](c4ccccc4)N3[C@@H]2c2ccc(OCCO)cc2)cc1 | 0.614 | 0.971 | 1.27 | -2.45 | -4.03 | -4.14 | -4.58 (inactive) | -1.23 | -1.27 | 0.982 (inactive)
C=CC[C@]1(C(=O)N(C)C)N=C(c2ccc(OCCCO)cc2)O[C@H]1c1ccccc1 | 0.203 | 1.17 | -0.308 | -0.27 | -1.19 | 1.5 | 0.644 (inactive) | -0.741 | -1.33 | 1.32 (inactive)
COCCOC(=O)N1C(=O)[C@@]2(c3cc(C#CCNC(N)=O)ccc31)[C@H](C(N)=O)[C@H]1C(=O)O[C@H](c3ccccc3)[C@H](c3ccccc3)N1[C@@H]2c1ccc(OCCO)cc1 | -0.304 | -0.867 | -0.392 | -0.905 | 0.66 | -2.81 | 0.441 (inactive) | -0.634 | -0.602 | 0.452 (inactive)
C=CC[C@@]1(C(=O)NCC(O)CO)N=C(c2ccc(OCCCO)cc2)O[C@@H]1c1ccccc1 (stereo not given in full) | 0.183 | 1.07 | -0.412 | 0.281 | -0.561 | -0.152 | 0.622 (inactive) | 0.49 | 1.18 | 0.295 (inactive)
COC(=O)[C@@]1(Cc2ccc(F)cc2)[C@@H]2[C@@H](CC(=O)[C@H]2CC(=O)C(=O)N2CCCC2)CN1C(=O)c1ccccc1 | -0.974 | -0.0508 | -0.191 | -2 | -1.73 | 0.129 | -1.52 (inactive) | -0.96 | -1.25 | -0.919 (inactive)
C=CCOC(=O)[C@@H]1[C@H]2C(=O)O[C@H](c3ccccc3)[C@H](c3ccccc3)N2[C@H](c2ccc(OCCOC(=O)[C@@H]3C[C@@H]4C(=O)N5CCC[C@H]5C(=O)N4[C@@H]3c3cccc(OCCO)c3)cc2)[C@@]12C(=O)Nc1ccc(I)cc12 | -0.283 | 0.584 | -1.27 | -0.16 | 0.583 | -0.853 | 0.272 (inactive) | -0.661 | -0.984 | 0.592 (inactive)
COCCOC(=O)N1C(=O)[C@@]2(c3cc(C#Cc4ccc(OC)cc4)ccc31)[C@H](c1ccc(OCCO)cc1)N1[C@H](c3ccccc3)[C@H](c3ccccc3)OC(=O)[C@H]1[C@@H]2C(N)=O | -0.383 | 0.806 | -0.792 | -1.14 | -2.7 | -0.617 | 1.98 (inactive) | -0.65 | -1.11 | -0.588 (inactive)
C/C=C/[C@@H](CCn1cc([C@H](O)c2ccccc2)nn1)[Si](C)(C)c1ccc(OC)cc1 | -0.536 | 0.485 | -0.713 | -2.9 | -3.1 | -1.13 | -0.255 (inactive) | -0.268 | -0.462 | 0.372 (inactive)
CN1C(=O)C2C=CC(C(O)C3CCCCC3)N(N(c3ccccc3)c3ccccc3)C2C1=O (stereo not given) | -0.42 | -0.88 | 0.149 | 0.241 | -0.758 | -0.954 | -1.2 (inactive) | -0.361 | -0.365 | -0.361 (inactive)
[N-]=[N+]=NCc1ccccc1[C@H]1OC(c2ccc(OCCCO)cc2)=N[C@@]1(Cc1ccccc1N=[N+]=[N-])C(=O)NCCN1CCOCC1 | -0.71 | -0.675 | 0.0583 | -1.71 | -1.52 | -0.247 | -0.738 (inactive) | -0.841 | -0.549 | 0.0825 (inactive)
Cc1ccc(S[C@]2(C(=O)NCc3ccccc3)CC(=O)N(C3Cc4ccccc4C3)[C@@H]2c2ccc(CO)cc2I)cc1 | 1.38 | -0.196 | 1.54 | -2.33 | -1.52 | 0.353 | 0.698 (inactive) | -0.686 | -0.972 | -0.862 (inactive)
C[N+](C)(C)CCCCCCNC(=O)[C@@H]1C[C@@H]2C(=O)NCC(=O)N2[C@@H]1c1cccc(OCCO)c1 | -0.308 | 0.867 | -1.2 | -2.7 | 0.422 | -0.844 | -0.0181 (inactive) | -0.0934 | -1.39 | 1.46 (inactive)
C=CCOC(=O)[C@@H]1[C@H]2C(=O)O[C@H](c3ccccc3)[C@H](c3ccccc3)N2[C@H](c2ccc(OCCOC(=O)[C@H]3C[C@H]4C(=O)N[C@@H](Cc5ccccc5)C(=O)N4[C@H]3c3cccc(OCCO)c3)cc2)[C@@]12C(=O)Nc1ccc(I)cc12 | 0.188 | -0.282 | 0.921 | -3.18 | -0.493 | 0.244 | 0.473 (inactive) | -0.903 | -1.57 | 0.535 (inactive)
COC(=O)[C@@]1(Cc2ccc(F)cc2)[C@H]2c3cc(C(=O)N(C)C)n(Cc4ccc(C)c(F)c4F)c3C[C@H]2CN1C(=O)c1ccccc1 | 0.674 | -0.609 | 1.03 | -0.144 | 0.299 | 3.29 | 0.157 (inactive) | 0.299 | -0.605 | 0.0638 (inactive)
O=C(N1CCOCC1)[C@@]1(CCS(=O)(=O)c2ccccc2)COC(c2ccc(OCCCO)cc2)=N1 | 0.437 | -1.09 | -0.0333 | 0.205 | 0.108 | -0.33 | -0.4 (inactive) | 0.238 | -0.659 | 0.201 (inactive)
O=C1NC(=O)C2C1C=CC(C(O)c1ccc(-c3ccccc3)s1)N2Nc1ccccn1 (stereo not given) | -0.275 | -0.456 | -0.538 | -0.0747 | -0.642 | -1.85 | -0.544 (inactive) | -0.115 | -0.371 | -0.842 (inactive)
Cc1ccc(N2C(=O)c3ccccc3[C@](C)(C(=O)NC(C)C)[C@@H]2c2ccc(CO)cc2)nc1 | -0.465 | 0.92 | -1.37 | -1.03 | -1.35 | -0.42 | -0.424 (inactive) | -0.586 | 1.34 | 0.0095 (inactive)
COCC1=C([C@H](O)CCc2ccccc2)[C@H](CO)[C@@H]2C(=O)N(C)C(=O)[C@@H]2C1 | 0.803 | -0.473 | 0.693 | 0.347 | -0.243 | 0.618 | -0.368 (inactive) | 0.442 | 0.341 | -0.515 (inactive)
COCCCNC(=O)[C@@]1(Cc2ccccc2)COC(c2ccc(OCCCO)cc2)=N1 | 0.654 | -0.598 | 1.02 | -0.35 | -1.04 | -1.11 | 0.154 (inactive) | -0.367 | -0.693 | 0.244 (inactive)
C=CCC(OC(C)=O)[C@@H]1[C@@H](N(Cc2ccc(-c3cccc(C(F)(F)F)c3)o2)C(=O)c2cccc3ccccc23)c2cc(OCCCO)ccc2N1C(=O)c1ccc(-c2ccccc2)cc1 (stereo not given in full) | 0.558 | 0.865 | -0.382 | -1.04 | -1.23 | 2.41 | -2.44 (inactive) | 0.00531 | 0.988 | -0.93 (inactive)
COC(=O)[C@@]1(Cc2ccccc2N=[N+]=[N-])N=C(c2ccc(OCCCO)cc2)O[C@H]1c1ccccc1 | -2.99 | -0.421 | -5.47 | -3.58 | -3.93 | -3.13 | -0.138 (inactive) | -1.06 | -2.9 | -2.88 (inactive)
C=C(C)[C@@H]1CC=C(C(O)C2C=CC3C(=O)N(C4CCCCC4)C(=O)C3N2Nc2ccc(OC)cc2)CC1 (stereo not given in full) | -0.447 | -1.46 | 0.319 | 0.0801 | -0.0663 | -0.227 | -0.836 (inactive) | -0.393 | -1.4 | 0.784 (inactive)
[N-]=[N+]=NCc1ccccc1C[C@]1(C(=O)NCCN2CCOCC2)COC(c2ccc(OCCCO)cc2)=N1 | 1.18 | -0.487 | 0.652 | 0.689 | -0.699 | 2.24 | 0.498 (inactive) | -0.218 | -1.05 | 0.169 (inactive)
CC(C)C[C@@H]1NC(=O)[C@@H]2C[C@H](C(=O)NCCCC[N+](C)(C)C)[C@H](c3cccc(OCCO)c3)N2C1=O | -0.316 | -0.0337 | -0.75 | -1.3 | -0.122 | -1.16 | -0.915 (inactive) | 0.789 | -0.132 | -0.331 (inactive)
Cc1ccccc1C(O)C1C=CC2C(=O)N(C)C(=O)C2N1Nc1ccc([N+](=O)[O-])cc1[N+](=O)[O-] (stereo not given) | 0.544 | -0.729 | 0.839 | -1.04 | -0.582 | -1.57 | -1.15 (inactive) | -0.0251 | -1.09 | -0.372 (inactive)
COc1ccc([Si](C)(C)[C@@H]2[C@@H](CC(=O)N(CCO)Cc3ccccc3)O[C@]3(C(=O)N(C)c4c(Br)cc(C)cc43)[C@H]2C)cc1 | -2.07 | -0.0228 | -2.44 | -2.75 | -4.38 | -2.82 | -0.68 (inactive) | -1.17 | -2.11 | -0.99 (inactive)
COC(=O)[C@@]1(Cc2ccc(OC)cc2)[C@H]2c3cc(C(=O)N(C)C)n(Cc4cc(C)n(C)n4)c3C[C@H]2CN1C(=O)c1ccccc1 | -0.892 | 0.336 | -0.384 | -0.407 | -1.77 | 1.57 | -0.938 (inactive) | 0.534 | -0.228 | -1.9 (inactive)
CCCCCCC#C[Si](O[C@H](c1ccccc1)c1cn(Cc2cccc(Cl)c2)nn1)(C(C)C)C(C)C | 1.11 | -0.896 | 0.761 | 0.481 | -0.695 | 3.44 | 0.169 (inactive) | -0.149 | -1.06 | 2.58 (inactive)
